# PubChem BioAssay (Tox21)
# Values joined by “and” are separate entries in the source; they are usually repeats but may differ in a detail not shown here. Equal values may be shown once. Records with an inconclusive call do not appear. Entries that show only a call come without a potency. Some structures have more than one record in an assay (separate samples or runs), and their calls can disagree. Active and inactive are the calls of the source. Unless noted, the call rests on the fitted dose curve; in most records, active means well fitted curve in the direction sought with a large enough effect in the repeat runs; inconclusive means weak or mixed curves; inactive means no such curve, though single readings can be large; an effect the other way counts as inactive or inconclusive.
# How the values were obtained:
# [1] = qHTS assay to identify aromatase inhibitors - cell viability counter screen (AID 743084);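 further: cells stimulated with testosterone during compound exposure; nearly all actives have a fitted effect of over 55% in size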
# [2] = molecular target: Aryl hydrocarbon receptor (Homo sapiens) (UniProt P35869); test: qHTS assay to identify small molecule that activate the aryl hydrocarbon receptor (AhR) signaling pathway (AID 743085); further: nearly all actives have a fitted effect of over 15% in size; further: potency means the concentration at half of the fitted maximal effect;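 on activation: HG2L7.5c1 human HepG2 liver cells with stably integrated DRE-driven firefly reporter; series mostly up to about 70 µM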
# Sequence of Aryl hydrocarbon receptor (Homo sapiens) (P35869 whole entry, looked up): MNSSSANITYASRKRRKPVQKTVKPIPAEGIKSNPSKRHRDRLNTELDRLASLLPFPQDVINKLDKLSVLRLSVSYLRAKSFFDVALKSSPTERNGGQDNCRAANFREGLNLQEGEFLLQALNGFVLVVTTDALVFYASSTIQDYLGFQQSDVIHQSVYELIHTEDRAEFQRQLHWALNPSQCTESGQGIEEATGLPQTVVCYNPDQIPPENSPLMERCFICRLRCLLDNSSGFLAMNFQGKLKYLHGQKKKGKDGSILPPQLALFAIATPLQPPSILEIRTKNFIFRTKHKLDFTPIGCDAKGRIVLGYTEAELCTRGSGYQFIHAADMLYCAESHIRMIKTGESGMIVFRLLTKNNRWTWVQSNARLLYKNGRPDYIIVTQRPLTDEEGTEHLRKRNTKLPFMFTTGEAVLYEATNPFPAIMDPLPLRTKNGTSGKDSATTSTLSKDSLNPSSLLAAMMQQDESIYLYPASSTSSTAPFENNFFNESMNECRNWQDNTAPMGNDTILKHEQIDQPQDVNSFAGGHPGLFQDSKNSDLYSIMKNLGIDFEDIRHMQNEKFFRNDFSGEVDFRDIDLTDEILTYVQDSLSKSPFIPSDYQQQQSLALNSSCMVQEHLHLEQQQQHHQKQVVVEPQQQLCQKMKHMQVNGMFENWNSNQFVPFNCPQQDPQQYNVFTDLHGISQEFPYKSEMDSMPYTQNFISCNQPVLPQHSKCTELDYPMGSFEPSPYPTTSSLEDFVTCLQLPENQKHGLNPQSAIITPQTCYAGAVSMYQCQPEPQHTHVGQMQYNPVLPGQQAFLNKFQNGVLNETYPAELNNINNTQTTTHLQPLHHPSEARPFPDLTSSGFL
# Outline: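 Compounds were tested in HepG2 hepatocellular carcinoma cells harbouring a stably integrated luciferase gene under control of 20 DREs. Increased reporter signal after 24 h treatment at 37C was taken as AhR activation.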
# [3] = qHTS assay to identify small molecule that activate the aryl hydrocarbon receptor (AhR) signaling pathway - cell viability counter screen (AID 743086);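 further: HepG2 liver cells carrying the AhR DRE luciferase reporter; series mostly up to about 70 µM; nearly all actives have a fitted effect of over 45% in size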
# Outline: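 HepG2-AhR-luc (HG2L7.5c1) cells, 4000/well, treated 24 h at 37 C with compound; viability measured as CellTiter-Fluor fluorescence after 30 min in the same wells as the luciferase read.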
# [4] = molecular target: Peroxisome proliferator-activated receptor gamma (Homo sapiens) (UniProt P37231); test: qHTS assay to identify small molecule agonists of the peroxisome proliferator-activated receptor gamma (PPARg) signaling pathway (AID 743094; active means well fitted activation curve with a large enough effect in the signal ratio in the repeat runs, not every such curve was filed as active; the % refers to the signal ratio)
# Sequence of Peroxisome proliferator-activated receptor gamma (Homo sapiens) (P37231 whole entry, looked up): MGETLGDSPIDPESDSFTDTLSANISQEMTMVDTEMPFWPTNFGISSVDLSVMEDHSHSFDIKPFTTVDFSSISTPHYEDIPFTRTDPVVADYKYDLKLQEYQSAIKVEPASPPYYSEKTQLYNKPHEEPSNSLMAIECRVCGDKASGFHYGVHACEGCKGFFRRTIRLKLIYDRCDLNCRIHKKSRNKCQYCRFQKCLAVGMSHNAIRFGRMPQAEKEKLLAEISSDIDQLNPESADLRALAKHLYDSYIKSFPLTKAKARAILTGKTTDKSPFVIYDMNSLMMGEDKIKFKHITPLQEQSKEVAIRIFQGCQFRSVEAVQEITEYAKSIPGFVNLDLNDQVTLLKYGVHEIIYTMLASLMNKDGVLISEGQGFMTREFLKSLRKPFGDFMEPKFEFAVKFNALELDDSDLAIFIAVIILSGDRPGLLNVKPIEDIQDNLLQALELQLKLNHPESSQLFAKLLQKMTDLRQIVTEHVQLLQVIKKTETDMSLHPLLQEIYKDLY
# Outline: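 Cell-based bla reporter, HEK293H background, PPARg-driven UAS. Pre-incubation 5 h, 37C, 5% CO2. Compound 17 h, 37C. Substrate 1 h RT; fluorescence.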
# [5] = qHTS assay to identify small molecule antagonists of the peroxisome proliferator-activated receptor gamma (PPARg) signaling pathway - cell viability counter screen (AID 743194); further: nearly all actives have a fitted effect of over 55% in size
# Outline: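 Cytotoxicity counter screen in PPARg-bla HEK293H cells, same wells as reporter assay. Compounds plus 50 nM rosiglitazone (final) for 17 h at 37 C, then viability read by CellTiter-Glo luminescence.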
# [6] = qHTS assay for small molecule agonists of the antioxidant response element (ARE) signaling pathway (AID 743202; active means well fitted activation curve with a large enough effect in the signal ratio in the repeat runs, not every such curve was filed as active; the % refers to the signal ratio; further: potency means the concentration at half of the fitted maximal effect)
# Outline: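 HepG2 ARE-bla cells; 16 h treatment at 37 C; FRET-based beta-lactamase fluorescence read after 2 h substrate incubation at room temperature.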
# [7] = qHTS assay for small molecule agonists of the antioxidant response element (ARE) signaling pathway - cell viability counter screen (AID 743203; calls by dose curve; further: nearly all actives have a fitted effect of over 55% in size)
# Outline: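 Measured in the same wells as the beta-lactamase ARE reporter, this read-out is CellTiter-Glo luminescence from HepG2 ARE-bla cells given compounds for 16 hrs.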
# [8] = qHTS assay for small molecule activators of the heat shock response signaling pathway - cell viability counter screen (AID 743209); further: nearly all actives have a fitted effect of over 50% in size
# Outline: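 Same-well multiplex: after 2.5 h room-temperature incubation with LiveBLAzer B/G substrate and fluorescence reading, CellTiter-Glo reagent was added to HSE-bla HeLa cells that had received compound for 5 h at 37 C; luminescence read after 30 min.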
# [9] = qHTS assay for small molecule activators of the heat shock response signaling pathway (AID 743210; active means well fitted activation curve with a large enough effect in the signal ratio in the repeat runs, with a control signal flat, not every such curve was filed as active; the % refers to the signal ratio;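 further: HeLa cells with beta-lactamase reporter driven by heat shock elements; series mostly up to about 63 µM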)
# Outline: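 Following overnight attachment, HSE-bla HeLa cells received test compounds for 5 h at 37 C; beta-lactamase activity was then detected via FRET substrate fluorescence.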
# [10] = molecular target: Peroxisome proliferator-activated receptor delta (Homo sapiens) (UniProt Q03181); test: qHTS assay to identify small molecule agonists of the peroxisome proliferator-activated receptor delta (PPARd) signaling pathway (AID 743212; calls by dose curve)
# Sequence of Peroxisome proliferator-activated receptor delta (Homo sapiens) (Q03181 whole entry, looked up): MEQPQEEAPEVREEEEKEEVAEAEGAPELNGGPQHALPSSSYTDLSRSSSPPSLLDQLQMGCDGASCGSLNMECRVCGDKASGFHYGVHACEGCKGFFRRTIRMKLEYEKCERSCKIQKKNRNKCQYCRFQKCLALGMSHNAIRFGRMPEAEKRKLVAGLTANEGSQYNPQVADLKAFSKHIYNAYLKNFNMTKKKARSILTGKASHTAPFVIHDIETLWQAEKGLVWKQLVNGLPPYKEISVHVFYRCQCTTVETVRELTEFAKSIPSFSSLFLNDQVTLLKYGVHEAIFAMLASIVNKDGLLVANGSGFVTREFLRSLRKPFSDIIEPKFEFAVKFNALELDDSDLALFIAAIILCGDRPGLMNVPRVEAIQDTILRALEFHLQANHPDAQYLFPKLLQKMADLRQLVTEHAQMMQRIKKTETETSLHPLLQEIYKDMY
# Outline: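 Tox21 library screened in GeneBLAzer PPARd UAS-bla HEK293H cells. After compound treatment at 37 C, a FRET-based beta-lactamase substrate was applied for 2 h and fluorescence recorded.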
# [11] = qHTS assay to identify small molecule antagonists of the peroxisome proliferator-activated receptor delta (PPARd) signaling pathway - cell viability counter screen (AID 743213); further: nearly all actives have a fitted effect of over 50% in size
# Outline: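 Cytotoxicity counter screen: CellTiter-Glo luminescence read 30 min after addition, in the same wells as the reporter assay. There, PPARd UAS-bla HEK293H cells (3000/well) were treated 17 h at 37 C with compound and 300 nM L165041.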
# [12] = molecular target: Peroxisome proliferator-activated receptor delta (Homo sapiens) (UniProt Q03181); test: qHTS assay to identify small molecule antagonists of the peroxisome proliferator-activated receptor delta (PPARd) signaling pathway (AID 743215; active means well fitted inhibition curve with a large enough effect in the signal ratio in the repeat runs, not every such curve was filed as active; the % refers to the signal ratio;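 further: cells stimulated with agonist L165041 at 300 nM final during compound exposure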; further: potency means the concentration at half of the fitted maximal effect)
# Outline: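 Fluorescence from cleaved LiveBLAzer B/G FRET substrate (2 h, room temperature) reports PPARd-driven beta-lactamase in HEK293H UAS-bla cells. Cells had been treated 17 h at 37 C with compound plus 300 nM final L165041.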
# [13] = molecular target: Bile acid receptor (Homo sapiens) (UniProt Q96RI1); test: qHTS assay to identify small molecule antagonists of the farnesoid-X-receptor (FXR) signaling pathway (AID 743217; active means well fitted inhibition curve with a large enough effect in the signal ratio in the repeat runs, not every such curve was filed as active; the % refers to the signal ratio)
# Sequence of Bile acid receptor (Homo sapiens) (Q96RI1 whole entry, looked up): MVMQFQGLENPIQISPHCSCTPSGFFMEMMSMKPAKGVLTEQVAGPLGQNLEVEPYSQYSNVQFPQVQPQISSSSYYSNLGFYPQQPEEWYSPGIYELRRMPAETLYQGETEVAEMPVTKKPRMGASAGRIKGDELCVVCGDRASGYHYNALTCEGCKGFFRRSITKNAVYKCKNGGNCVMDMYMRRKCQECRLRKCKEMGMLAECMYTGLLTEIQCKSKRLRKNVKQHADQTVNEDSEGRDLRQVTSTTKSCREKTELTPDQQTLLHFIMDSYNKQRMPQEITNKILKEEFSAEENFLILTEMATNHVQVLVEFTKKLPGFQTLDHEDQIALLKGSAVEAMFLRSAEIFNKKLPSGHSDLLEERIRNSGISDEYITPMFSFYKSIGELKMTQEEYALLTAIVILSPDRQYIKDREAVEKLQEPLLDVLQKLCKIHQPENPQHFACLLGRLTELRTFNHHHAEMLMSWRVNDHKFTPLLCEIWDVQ
# Outline: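 FRET fluorescence after 2 h room-temperature LiveBLAzer loading gives the readout. Prior step: FXR-bla HEK 293T cells, seeded and incubated 5 h, received test compounds plus 50 uM final CDCA for 16 h at 37 °C.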
# [14] = qHTS assay to identify small molecule agonists of the farnesoid-X-receptor (FXR) signaling pathway - cell viability counter screen (AID 743218); further: nearly all actives have a fitted effect of over 45% in size
# Outline: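 Readout: CellTiter-Glo luminescence, 30 min RT, multiplexed after the FXR-bla FRET reading. HEK 293T FXR-UAS-bla cells received compound 5 h post-plating and were incubated 16 h at 37 C.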
# [15] = molecular target: Bile acid receptor (Homo sapiens) (UniProt Q96RI1); test: qHTS assay to identify small molecule agonists of the farnesoid-X-receptor (FXR) signaling pathway (AID 743220; active means well fitted activation curve with a large enough effect in the signal ratio in the repeat runs, not every such curve was filed as active; the % refers to the signal ratio)
# Outline: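 FXR-UAS-bla HEK 293T cells carrying a UAS-driven beta-lactamase reporter were plated for 5 h at 37C/5% CO2, then exposed to DMSO-dissolved Tox21 10K compounds for 16 h at 37C. A LiveBLAzer B/G FRET substrate was loaded for 2 h at room temperature before fluorescence reading.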
# [16] = qHTS assay to identify small molecule antagonists of the farnesoid-X-receptor (FXR) signaling pathway - cell viability counter screen (AID 743221; active means well fitted cell-killing curve with a large enough effect in the repeat runs, not every such curve was filed as active; further: nearly all actives have a fitted effect of over 50% in size)
# Outline: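 Multiplexed counter screen: viability of FXR-bla HEK 293T cells under agonist stimulation by chenodeoxycholic acid (50 uM, final) and test compound for 16 h at 37 C, measured by CellTiter-Glo luminescence in the reporter wells.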
# [17] = molecular target: Vitamin D3 receptor (Homo sapiens) (UniProt P11473); test: qHTS assay to identify small molecule agonists of the vitamin D receptor (VDR) signaling pathway (AID 743222; calls by dose curve)
# Sequence of Vitamin D3 receptor (Homo sapiens) (P11473 whole entry, looked up): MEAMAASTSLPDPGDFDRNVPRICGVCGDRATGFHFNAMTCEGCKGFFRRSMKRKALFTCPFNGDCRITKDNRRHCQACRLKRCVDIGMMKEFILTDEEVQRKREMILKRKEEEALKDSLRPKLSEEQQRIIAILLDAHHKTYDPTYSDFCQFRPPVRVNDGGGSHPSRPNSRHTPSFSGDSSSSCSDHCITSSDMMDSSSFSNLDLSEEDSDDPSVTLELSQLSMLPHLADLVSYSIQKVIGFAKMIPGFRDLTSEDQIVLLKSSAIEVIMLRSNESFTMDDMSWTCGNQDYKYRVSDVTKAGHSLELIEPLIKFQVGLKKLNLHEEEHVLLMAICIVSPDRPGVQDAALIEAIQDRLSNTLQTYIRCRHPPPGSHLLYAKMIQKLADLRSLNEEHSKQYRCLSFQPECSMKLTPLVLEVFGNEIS
# Outline: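 Following 4 h attachment at 37C, VDR-bla cells (2,000 per well) received DMSO-dissolved compounds or controls. After 16 h incubation, LiveBLAzer B/G FRET substrate was added and fluorescence read 2 h later at room temperature.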
# [18] = molecular target: Vitamin D3 receptor (Homo sapiens) (UniProt P11473); test: qHTS assay to identify small molecule antagonists of the vitamin D receptor (VDR) signaling pathway (AID 743223; active means well fitted inhibition curve with a large enough effect in the signal ratio in the repeat runs, not every such curve was filed as active; the % refers to the signal ratio)
# Outline: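 Cells carrying a VDR-driven beta-lactamase reporter (VDR-bla) were co-treated with compound and 3 nM final 1alpha,25-dihydroxyvitamin D3 for 16 h at 37C; reporter activity was measured as FRET substrate fluorescence after 2 h at room temperature.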
# [19] = molecular target: Peroxisome proliferator-activated receptor gamma (Homo sapiens) (UniProt P37231); test: qHTS assay to identify small molecule antagonists of the peroxisome proliferator-activated receptor gamma (PPARg) signaling pathway (AID 743191; calls by dose curve; further: series mostly up to about 63 µM; nearly all actives have a fitted effect of over 30% in size)
# Outline: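 GeneBLAzer PPARg UAS-bla HEK293H cells, 5 h post-plating, exposed to compounds 17 h at 37C. LiveBLAzer B/G FRET substrate added for 1 h at room temperature; beta-lactamase reporter read by fluorescence intensity.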
# [20] = qHTS assay to identify small molecule agonists of the peroxisome proliferator-activated receptor delta (PPARd) signaling pathway - cell viability counter screen (AID 743211); further: nearly all actives have a fitted effect of over 55% in size
# Outline: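 Counter screen for cytotoxicity run in parallel with the PPARd reporter screen. Beta-lactamase reporter HEK293H cells exposed to compounds 17 h; ATP-based CellTiter-Glo luminescence quantified viability.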
Structure (SMILES),outcome [1],Potency [2],outcome [3],outcome [4],outcome [5],Potency [6],outcome [7],outcome [8],outcome [9],outcome [10],outcome [11],Potency [12],outcome [13],outcome [14],outcome [15],outcome [16],outcome [17],outcome [18],Potency [19],outcome [20]
CC(C)OC(=O)Nc1cccc(Cl)c1,inactive,inactive,inactive,inactive,inactive,inactive,inactive,inactive,inactive,inactive,inactive,inactive,inactive,inactive,inactive,inactive,inactive,inactive,,
Cc1ccc([N+](=O)[O-])cc1C,inactive,inactive,inactive,,inactive,inactive,inactive,inactive,inactive,inactive,inactive,inactive,inactive,inactive,inactive,inactive,inactive,inactive,inactive,inactive
CC(C)NC(=O)N1CC(=O)N(c2cc(Cl)cc(Cl)c2)C1=O,inactive,4.86 µM (active) and 15.4 µM (active),inactive,inactive,inactive,inactive,inactive,inactive,,inactive,inactive,inactive,,inactive,,inactive,,,inactive,inactive
Cc1ccc(N)cc1N,inactive,21.1 µM (active) and 27.3 µM (active),inactive,,inactive,inactive,inactive,inactive,inactive,inactive,inactive,inactive,inactive,inactive,inactive,,inactive,inactive,inactive,inactive
Clc1ccccc1Cl,inactive,inactive,inactive,inactive,inactive,inactive,inactive,inactive,inactive,inactive,inactive,inactive,inactive,inactive,inactive,,inactive,inactive,,inactive
O=c1[nH]c2ccccc2c(=O)o1,inactive,inactive,inactive,inactive,inactive,inactive,inactive,inactive,inactive,inactive,inactive,inactive,inactive,inactive,inactive,,inactive,inactive,,
COC(=O)c1ccccc1C(=O)OC,inactive,inactive,inactive,,inactive,inactive,inactive,inactive,inactive,,inactive,,inactive,,inactive,inactive,inactive,inactive,inactive,inactive
CCC(C)(CC)c1cc(NC(=O)c2c(OC)cccc2OC)on1,inactive,61.3 µM (active),inactive,,inactive,,inactive,inactive,inactive,inactive,inactive,55.1 µM (active) and inactive,,inactive,,inactive,inactive,inactive,,inactive
CN1C(=O)CN=C(c2ccccc2)c2cc(Cl)ccc21,inactive,,inactive,,inactive,inactive,inactive,inactive,inactive,,inactive,,inactive,inactive,inactive,inactive,inactive,inactive,,
CC(C#N)CCC#N (stereo not drawn),inactive,inactive,inactive,,inactive,inactive,inactive,inactive,inactive,inactive,inactive,inactive,,inactive,,inactive,inactive,inactive,inactive,
C[C@]12CC[C@H]3[C@@H](CC[C@@]45O[C@@H]4C(O)=C(C#N)C[C@]35C)[C@@H]1CC[C@@H]2O,inactive,inactive,inactive,,inactive,30.6 µM (active) and 23.7 µM (active),inactive,inactive,inactive,inactive,inactive,inactive,,inactive,,,inactive,,,inactive
CC(C)(C)OOC(=O)c1ccccc1,inactive,inactive,inactive,,inactive,inactive,inactive,inactive,inactive,inactive,inactive,inactive,,inactive,,inactive,inactive,inactive,inactive,
Cn1cc(-c2ccccc2)c(=O)c(-c2cccc(C(F)(F)F)c2)c1,,inactive,inactive,,inactive,inactive,inactive,inactive,inactive,inactive,inactive,inactive,,inactive,,,,,inactive,inactive
CCOC(=O)c1ccccc1C(=O)OCC,inactive,,inactive,,inactive,inactive,inactive,inactive,inactive,inactive,inactive,inactive,,inactive,,inactive,inactive,inactive,inactive,
O=C(O)c1ccccn1,inactive,inactive,inactive,,inactive,inactive,inactive,inactive,inactive,,inactive,,,inactive,,inactive,,,inactive,
OC(O)C(Cl)(Cl)Cl,inactive,inactive,inactive,,inactive,inactive,inactive,inactive,,inactive,inactive,inactive,inactive,inactive,inactive,inactive,,,inactive,inactive
ClCCBr,inactive,inactive,inactive,,inactive,inactive,inactive,inactive,,inactive,inactive,inactive,,inactive,,inactive,,,inactive,
COC(=O)NC(=S)Nc1ccccc1NC(=S)NC(=O)OC,inactive,,inactive,inactive,inactive,,inactive,inactive,inactive,inactive,inactive,inactive,inactive,inactive,inactive,inactive,inactive,inactive,inactive,inactive
